# Bioassay records deposited in PubChem by The Scripps Research Institute Molecular Screening Center.
# Most compounds without a hit are left out; they make up all but 2.2% or so of the library.
# HTR5A ag: activates human HTR5A in OPRM1-OPRD1 agonist counter-screen; 0.61% of 340,000 active; HTR5A agonist assay, luminescence, cell-based; activation, % at 9.3 µM; P47898; in the data active means activation mostly above about 9.5%, no sharp cut-off; inactive means mostly below about 7.6%;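 further: 0% = cells with vehicle only and 100% = reference agonist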
# MOR-DOR inv ag: inverse agonist of human OPRM1-OPRD1 heterodimerization; AID 504357; cell-based MOR-DOR heterodimer luminescence, inverse agonism; P35372+P41143; 0.21% of 340,000 active; inhibition, % at 9.3 µM; in the data active means inhibition above about 22%, passing the limit was not always enough;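 further: 0% = cells with DMSO and 100% = wells without cells with DMSO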
# HTR5A inv ctr: counter-screen for OPRM1-OPRD1 inverse agonists: human HTR5A inverse agonism. HTR5A cell line, luminescence. inhibition, % at 9.3 µM. 0.083% of 340,000 active; in the data active means inhibition mostly above about 23%, no sharp cut-off; inactive means mostly below about 18%;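 further: 0% = cells with DMSO and 100% = no-cell wells with DMSO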
# MOR-DOR ag-1: agonists of human mu-delta opioid receptor heterodimerization. P35372+P41143. cells, OPRM1-OPRD1 heterodimerization, luminescence. activation, % at 9.3 µM. 0.3% of 340,000 active. AID 504326;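 further: 0% = vehicle-treated cells and 100% = reference agonist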
# HGIII-sPLA2 inh: Inhibits HGIII-sPLA2 liposome hydrolysis, primary screen | 0.56% of 370,000 active | AID 743126 | inhibition, % at 12.2 µM | Q9NZ20 | QFRET BODIPY PC-A2 liposome hydrolysis, fluorescence;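 active means inhibition above mean plus 3 SD of compounds lying within the high and low control bounds, cut at about 19% in these data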;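 further: 0% = median of test compound wells and 100% = no enzyme DMSO wells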
# HTR2A ag: mouse HTR2A agonism via beta-arrestin recruitment | activation, % at 7.6 µM | AID 624169 | 0.66% of 360,000 active | CHO-K1 mHTR2A beta-arrestin complementation, luminescence; percent of 30 µM serotonin response;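 active means activation above a run cutoff, the mean activation of all tested compounds plus 3 SD, cut at about 14% in these data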;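 further: 0% = plate median of compound wells and 100% = 30 µM serotonin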
# Target sequence (P35363 whole entry, looked up): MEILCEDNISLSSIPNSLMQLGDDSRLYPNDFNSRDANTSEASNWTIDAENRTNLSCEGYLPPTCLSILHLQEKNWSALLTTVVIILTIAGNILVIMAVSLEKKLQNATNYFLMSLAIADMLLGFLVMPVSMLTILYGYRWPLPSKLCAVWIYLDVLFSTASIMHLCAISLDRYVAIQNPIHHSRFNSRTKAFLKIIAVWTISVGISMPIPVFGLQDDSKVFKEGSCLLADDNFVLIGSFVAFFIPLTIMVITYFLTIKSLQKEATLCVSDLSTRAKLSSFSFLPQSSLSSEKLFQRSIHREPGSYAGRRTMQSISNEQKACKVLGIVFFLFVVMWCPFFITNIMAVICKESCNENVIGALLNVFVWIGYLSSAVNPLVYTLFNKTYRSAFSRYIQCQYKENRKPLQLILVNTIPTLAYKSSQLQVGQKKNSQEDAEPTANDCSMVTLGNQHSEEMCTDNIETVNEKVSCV
# MOR-DOR ag-2: opioid heterodimer agonism, HTR5A counter-screen. shares compounds with HTR5A ag. U2OS counter-screen cells, complementation luminescence, 3 h. activation, % at 9.3 µM. 13% of 800 active
# HTR5A ag conf: confirmation of human HTR5A agonists. shares compounds with HTR5A ag. HTR5A agonist cell assay, luminescence. activation, % at 9.3 µM. 17% of 800 active. AID 504915; in the data active means activation above about 17%;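 further: 0% = cells with vehicle only and 100% = full reference agonist response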
# Starred values were filed as active, the others as inactive; . = no result given; ! = not confirmed by another sample. Unless noted, no stated cut-off is given here; in the data, active means activation above about 18%; inactive means the rest.
SMILES,HTR5A ag,MOR-DOR inv ag,HTR5A inv ctr,MOR-DOR ag-1,HGIII-sPLA2 inh,HTR2A ag,MOR-DOR ag-2,HTR5A ag conf
COc1ccc(-n2c(COc3ccc(C)cc3)nnc2SCC(=O)c2ccc(-c3ccccc3)cc2)cc1,.,.,.,.,-12,.,.,.
Cc1nc(NC(=O)c2cc3ccccc3o2)ccc1Br,22*,-5,-52,1,8,-4,4,0
CC[C@@H](CCC(=O)N(c1ccccc1)c1ccccc1)c1ccc(C)cc1,.,.,.,.,1,.,.,.
COC(=O)c1ccc(-c2cc(C(=O)O)c3cc4c(cc3n2)OCCO4)cc1,17*,10,-44,-2,4,2,1,2
O=C1CCC2(CCC(c3ccccc3)CC2)N1CC[C@@H](O)c1ccccc1 (stereo partly specified),.,.,.,.,-2,.,.,.
NC(=O)c1ccc(NC(=O)COC(=O)c2c[nH]c3ccccc23)cc1,18*,-2,-54,0,-1,-4,17,-3
CCc1cc2ccccc2nc1SCC(=O)Nc1cc(C)on1,26*,-15,-14,3,1,1,3,4
COc1ccc(/C=C2/CN(Cc3ccc(OC)cc3OC)C3=NC(c4ccc5ccccc5c4)CC(=O)N32)cc1 (stereo unspecified),.,.,.,.,4,.,.,.
COC(=O)c1cc2ccsc2n1CC(=O)Nc1ccc(N(C)C)cc1,-4,-6,9,1,12,0,.,.
Cc1nc2ccccc2n1CC(=O)c1ccc(O)c(O)c1,22*,-1,-64,0,0,2,1,21*
O=C(CSc1ccsc1[N+](=O)[O-])Nc1cc(F)ccc1F,-3,8,6,-2,-6,0,.,.
Cc1c(N=C/C=C2/N(C)c3ccccc3C2(C)C)c(=O)n(-c2ccccc2)n1C,22*,-1,-85,0,13,-8,0,29*!
COC(=O)C1=C(C)Nc2ncnn2C1c1ccccn1 (stereo unspecified),1,-3,9,0,0,6,.,.
COc1ccccc1C(CNC(=O)c1cccc(S(=O)(=O)Nc2ccc(F)cc2)c1)N1CCCC1 (stereo unspecified),65*,8,-189,-2,-11,-3,-3,0
N#Cc1ccc(OCC(=O)N2CCN(c3ccc(C(F)(F)F)cn3)CC2)cc1,19*,1,-6,0,3,-4,-1,-2
COc1cccc(C(=O)NCCCNC(=O)c2cccc(OC)c2)c1,1,4,-5,-1,17,-2,.,.
C[C@@H]1C(=O)N2N=Cc3cc4ccccc4cc3[C@H]2N2N=Cc3cc4ccccc4cc3[C@@H]12,.,.,.,.,4,.,.,.
COC(=O)N1CCc2c(sc(NC(=O)C3COc4ccccc4O3)c2C(N)=O)C1 (stereo unspecified),61*,2,-169,0,-3,3,3,43*
CC[C@@H](CCCc1ccc(F)cc1)CN(Cc1ccc(OC)cc1)S(=O)(=O)c1ccc(C)cc1,.,.,.,.,5,.,.,.
C[C@@H]1CN(c2ccc(N3CCN(C(=O)OC(C)(C)C)C[C@@H]3C)cc2C#N)CCN1Cc1ccccc1,.,.,.,.,1,.,.,.
COCCCNc1nc(N)c([N+](=O)[O-])c(NCC2CCCO2)n1 (stereo unspecified),15*,17,4,-3,9,3,1,2
C=CCN1C(=O)C(CC(=O)Nc2ccc(OCCC)cc2)N(CCCN2CCN(Cc3ccccc3)CC2)C1=S (stereo unspecified),17*,-76,-73,16,-38,-1,39*,-2
CCOC(=O)CNC(=O)CSc1nnc(-c2ccccc2)n1CC,.,.,.,.,-1,.,.,.
Cc1ccccc1C(=O)N[C@H](C(=O)N1CCC[C@H]1C(=O)NC1CCCC1)C1CCCCC1,.,.,.,.,0,.,.,.
CN(CC(=O)Nc1ccc(Cl)cc1)C(=O)CCc1nc2sc3c(c2c(=O)[nH]1)CCCC3,21*,-66,-46,10,15,3,6,15
COC(=O)[C@H](CC(C)C)N(CCc1cn(Cc2ccccc2)nn1)S(=O)(=O)c1ccccc1Br,.,.,.,.,-18,.,.,.
Cc1nc(N)nc(N)c1CCCc1ccc(Cl)c(Cl)c1,18*,-8,-30,2,4,-3,1,0
